Legend:
[1] = target: T1, Serine/threonine-protein kinase TBK1 (Homo sapiens) (UniProt Q9UHD2); details: at 1 µM;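 note: values are mean inhibition of TBK1, screened as part of the GSK published kinase inhibitor set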
T1 sequence (whole entry): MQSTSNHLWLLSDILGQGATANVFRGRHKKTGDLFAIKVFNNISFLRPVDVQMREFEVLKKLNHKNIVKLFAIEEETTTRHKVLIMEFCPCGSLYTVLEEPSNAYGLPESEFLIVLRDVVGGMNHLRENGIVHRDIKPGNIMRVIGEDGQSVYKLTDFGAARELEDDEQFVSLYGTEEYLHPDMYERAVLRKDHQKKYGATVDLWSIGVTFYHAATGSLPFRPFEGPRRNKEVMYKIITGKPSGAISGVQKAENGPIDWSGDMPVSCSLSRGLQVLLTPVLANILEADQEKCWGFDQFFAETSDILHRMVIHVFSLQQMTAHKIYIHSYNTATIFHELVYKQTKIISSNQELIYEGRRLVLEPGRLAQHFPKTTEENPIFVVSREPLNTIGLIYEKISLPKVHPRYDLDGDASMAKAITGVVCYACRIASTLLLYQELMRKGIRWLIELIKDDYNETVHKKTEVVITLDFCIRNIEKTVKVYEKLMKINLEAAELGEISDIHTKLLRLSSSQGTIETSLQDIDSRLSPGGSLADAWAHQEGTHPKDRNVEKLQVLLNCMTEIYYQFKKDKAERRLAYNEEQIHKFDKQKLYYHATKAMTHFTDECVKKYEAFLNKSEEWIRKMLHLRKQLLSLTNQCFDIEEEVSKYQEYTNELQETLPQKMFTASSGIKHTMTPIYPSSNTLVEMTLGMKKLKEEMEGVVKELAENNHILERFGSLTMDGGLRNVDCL

[2] = target: T2, Testis-specific serine/threonine-protein kinase 1 (Homo sapiens) (UniProt Q9BXA7); details: at 0.1 µM
T2 sequence (whole entry): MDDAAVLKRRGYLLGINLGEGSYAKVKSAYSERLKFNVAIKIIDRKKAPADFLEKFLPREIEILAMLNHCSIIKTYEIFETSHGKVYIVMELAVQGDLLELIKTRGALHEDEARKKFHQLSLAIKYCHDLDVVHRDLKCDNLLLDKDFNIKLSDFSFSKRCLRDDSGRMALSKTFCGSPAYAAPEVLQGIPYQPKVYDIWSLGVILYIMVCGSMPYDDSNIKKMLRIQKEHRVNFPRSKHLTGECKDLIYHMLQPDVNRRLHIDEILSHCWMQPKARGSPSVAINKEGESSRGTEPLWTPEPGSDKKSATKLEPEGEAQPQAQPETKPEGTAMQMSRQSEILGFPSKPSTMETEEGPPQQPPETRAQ

[3] = target: T2, Testis-specific serine/threonine-protein kinase 1 (Homo sapiens); details: at 1 µM
[4] = target: T3, Testis-specific serine/threonine-protein kinase 2 (Homo sapiens) (UniProt Q96PF2); details: at 0.1 µM
T3 sequence (whole entry): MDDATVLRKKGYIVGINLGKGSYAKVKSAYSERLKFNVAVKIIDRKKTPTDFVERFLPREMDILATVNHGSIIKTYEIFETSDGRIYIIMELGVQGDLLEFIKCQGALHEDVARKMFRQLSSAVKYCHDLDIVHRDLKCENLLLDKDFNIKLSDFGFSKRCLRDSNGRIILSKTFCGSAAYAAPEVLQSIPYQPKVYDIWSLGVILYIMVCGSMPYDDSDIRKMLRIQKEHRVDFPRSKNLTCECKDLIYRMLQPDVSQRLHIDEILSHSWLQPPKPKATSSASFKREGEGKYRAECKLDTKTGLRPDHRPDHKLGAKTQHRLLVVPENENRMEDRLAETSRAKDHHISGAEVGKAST

[5] = target: T3, Testis-specific serine/threonine-protein kinase 2 (Homo sapiens); details: at 1 µM
[6] = target: Casein kinase I isoform alpha (Homo sapiens) (UniProt P48729); details: at 0.1 µM
[7] = target: Casein kinase I isoform alpha (Homo sapiens) (UniProt P48729); details: at 1 µM
[8] = target: Casein kinase I isoform gamma-1 (Homo sapiens) (UniProt Q9HCP0); details: at 0.1 µM
[9] = target: Casein kinase I isoform gamma-1 (Homo sapiens) (UniProt Q9HCP0); details: at 1 µM
[10] = target: Casein kinase I isoform gamma-2 (Homo sapiens) (UniProt P78368); details: at 0.1 µM
[11] = target: Casein kinase I isoform gamma-2 (Homo sapiens) (UniProt P78368); details: at 1 µM
[12] = target: Casein kinase I isoform gamma-3 (Homo sapiens) (UniProt Q9Y6M4); details: at 0.1 µM
[13] = target: Casein kinase I isoform gamma-3 (Homo sapiens) (UniProt Q9Y6M4); details: at 1 µM
[14] = target: Cyclin-dependent kinase 1 (Homo sapiens) (UniProt P06493); details: at 0.1 µM
[15] = target: Cyclin-dependent kinase 1 (Homo sapiens) (UniProt P06493); details: at 1 µM
[16] = target: Cyclin-dependent kinase 2 (Homo sapiens) (UniProt P24941); details: at 0.1 µM
[17] = target: Cyclin-dependent kinase 2 (Homo sapiens) (UniProt P24941); details: at 1 µM
[18] = target: Cyclin-dependent kinase 2 (Homo sapiens) (UniProt P24941); details: at 0.1 µM; remark: listed apart in the source
[19] = target: Cyclin-dependent kinase 2 (Homo sapiens) (UniProt P24941); details: at 1 µM; remark: listed apart in the source
[20] = target: CDK3/Cyclin E (Homo sapiens) (UniProt P24864+Q00526); details: at 0.1 µM;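 note: reported percentages are mean inhibition values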
Sequence of CDK3/Cyclin E (Homo sapiens) (P24864 whole entry, looked up): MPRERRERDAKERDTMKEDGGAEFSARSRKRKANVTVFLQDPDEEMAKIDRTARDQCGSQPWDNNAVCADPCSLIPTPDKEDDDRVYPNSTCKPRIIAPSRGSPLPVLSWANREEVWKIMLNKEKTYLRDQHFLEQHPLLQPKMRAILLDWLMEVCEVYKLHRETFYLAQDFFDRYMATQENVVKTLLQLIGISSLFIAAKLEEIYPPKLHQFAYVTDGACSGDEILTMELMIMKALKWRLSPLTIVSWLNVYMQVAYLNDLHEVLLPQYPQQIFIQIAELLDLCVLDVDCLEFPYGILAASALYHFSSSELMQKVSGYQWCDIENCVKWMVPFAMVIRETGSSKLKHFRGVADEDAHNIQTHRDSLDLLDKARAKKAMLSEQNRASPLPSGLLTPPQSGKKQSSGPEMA
Sequence of CDK3/Cyclin E (Homo sapiens) (Q00526 whole entry, looked up): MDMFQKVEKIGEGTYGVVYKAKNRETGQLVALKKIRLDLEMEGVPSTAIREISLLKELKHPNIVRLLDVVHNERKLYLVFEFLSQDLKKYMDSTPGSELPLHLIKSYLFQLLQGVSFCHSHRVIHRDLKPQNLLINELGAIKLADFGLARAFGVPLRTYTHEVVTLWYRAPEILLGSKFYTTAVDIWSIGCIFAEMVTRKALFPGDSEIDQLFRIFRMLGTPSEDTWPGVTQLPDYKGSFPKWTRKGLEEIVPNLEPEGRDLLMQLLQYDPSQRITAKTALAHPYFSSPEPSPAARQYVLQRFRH

Sequence of Casein kinase I isoform alpha (Homo sapiens) (P48729 2-337 limits assumed): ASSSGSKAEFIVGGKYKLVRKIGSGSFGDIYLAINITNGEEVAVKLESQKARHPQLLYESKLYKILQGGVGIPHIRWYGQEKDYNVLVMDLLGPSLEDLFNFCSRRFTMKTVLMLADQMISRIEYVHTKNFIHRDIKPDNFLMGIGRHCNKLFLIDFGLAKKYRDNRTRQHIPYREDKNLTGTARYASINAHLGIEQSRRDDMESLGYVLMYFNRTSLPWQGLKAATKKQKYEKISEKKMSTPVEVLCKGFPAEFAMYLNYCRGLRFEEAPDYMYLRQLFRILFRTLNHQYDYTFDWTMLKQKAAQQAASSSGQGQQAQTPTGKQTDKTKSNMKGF
Sequence of Cyclin-dependent kinase 1 (Homo sapiens) (P06493 whole entry, looked up): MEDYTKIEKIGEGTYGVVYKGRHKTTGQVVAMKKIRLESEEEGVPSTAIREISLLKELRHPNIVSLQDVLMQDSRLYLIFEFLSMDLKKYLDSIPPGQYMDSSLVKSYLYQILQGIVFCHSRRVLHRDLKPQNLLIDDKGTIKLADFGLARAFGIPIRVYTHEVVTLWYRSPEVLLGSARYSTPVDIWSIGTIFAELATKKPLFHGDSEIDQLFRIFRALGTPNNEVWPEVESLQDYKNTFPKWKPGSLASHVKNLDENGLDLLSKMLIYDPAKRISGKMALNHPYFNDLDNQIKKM
Sequence of Casein kinase I isoform gamma-1 (Homo sapiens) (Q9HCP0 whole entry, looked up, canonical isoform): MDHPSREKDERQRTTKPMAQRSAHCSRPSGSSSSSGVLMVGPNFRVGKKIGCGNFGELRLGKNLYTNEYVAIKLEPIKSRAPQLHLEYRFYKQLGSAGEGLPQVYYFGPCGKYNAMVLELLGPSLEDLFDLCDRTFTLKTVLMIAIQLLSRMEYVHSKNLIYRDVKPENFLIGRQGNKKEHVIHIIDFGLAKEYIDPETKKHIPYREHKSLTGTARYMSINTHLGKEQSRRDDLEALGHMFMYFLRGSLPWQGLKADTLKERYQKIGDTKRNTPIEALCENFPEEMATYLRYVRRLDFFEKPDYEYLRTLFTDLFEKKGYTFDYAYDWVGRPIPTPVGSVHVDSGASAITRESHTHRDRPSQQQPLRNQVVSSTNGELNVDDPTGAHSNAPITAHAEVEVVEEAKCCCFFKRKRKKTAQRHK
Sequence of Casein kinase I isoform gamma-2 (Homo sapiens) (P78368 whole entry, looked up, canonical isoform): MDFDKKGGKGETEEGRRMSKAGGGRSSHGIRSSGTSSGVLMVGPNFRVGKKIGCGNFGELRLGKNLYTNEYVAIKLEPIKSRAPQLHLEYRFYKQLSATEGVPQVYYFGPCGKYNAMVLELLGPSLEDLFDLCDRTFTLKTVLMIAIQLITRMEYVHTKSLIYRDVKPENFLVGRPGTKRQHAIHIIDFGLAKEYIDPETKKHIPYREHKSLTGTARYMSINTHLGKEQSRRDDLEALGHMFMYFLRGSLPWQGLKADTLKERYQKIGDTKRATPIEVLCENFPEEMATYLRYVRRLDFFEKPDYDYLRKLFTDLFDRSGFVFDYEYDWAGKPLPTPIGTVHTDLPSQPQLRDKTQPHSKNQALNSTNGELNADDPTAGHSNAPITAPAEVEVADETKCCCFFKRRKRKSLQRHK
Sequence of Casein kinase I isoform gamma-3 (Homo sapiens) (Q9Y6M4 whole entry, looked up, canonical isoform): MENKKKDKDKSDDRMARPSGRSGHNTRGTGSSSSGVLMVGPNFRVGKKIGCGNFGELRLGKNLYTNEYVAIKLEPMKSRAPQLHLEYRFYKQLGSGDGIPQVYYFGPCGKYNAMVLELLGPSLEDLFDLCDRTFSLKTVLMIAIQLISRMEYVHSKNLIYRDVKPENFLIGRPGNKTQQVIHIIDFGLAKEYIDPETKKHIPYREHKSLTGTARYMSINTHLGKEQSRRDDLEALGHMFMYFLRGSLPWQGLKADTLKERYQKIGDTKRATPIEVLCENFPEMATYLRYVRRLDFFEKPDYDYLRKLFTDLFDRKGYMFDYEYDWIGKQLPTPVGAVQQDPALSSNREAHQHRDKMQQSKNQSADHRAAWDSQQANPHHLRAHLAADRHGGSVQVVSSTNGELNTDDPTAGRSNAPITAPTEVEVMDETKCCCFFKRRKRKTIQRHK

| Structure (SMILES) | inhibition [1] [%] | inhibition [2] [%] | inhibition [3] [%] | inhibition [4] [%] | inhibition [5] [%] | inhibition [6] [%] | inhibition [7] [%] | inhibition [8] [%] | inhibition [9] [%] | inhibition [10] [%] | inhibition [11] [%] | inhibition [12] [%] | inhibition [13] [%] | inhibition [14] [%] | inhibition [15] [%] | inhibition [16] [%] | inhibition [17] [%] | inhibition [18] [%] | inhibition [19] [%] | inhibition [20] [%] |
| --- | --- | --- | --- | --- | --- | --- | --- | --- | --- | --- | --- | --- | --- | --- | --- | --- | --- | --- | --- | --- |
| N#Cc1c(NC(=O)c2cccc3ccccc23)sc2c1CCCC2 | 6.64 | 3.39 | 2.26 | 0.88 | 0.92 | -0.66 | 2.15 | 2.73 | 2.82 | 2.2 | 3.02 | 2.06 | 2.66 | 1.07 | 5.24 | 4.98 | 0.97 | 5.24 | 6.76 | 2.56 |
| COc1cc2ncn(-c3cc(O[C@@H](C)c4ccccc4Cl)c(C(N)=O)s3)c2cc1OC | 27 | 3.02 | 5.73 | 1.37 | 1.24 | 4.77 | 4.44 | 4.61 | 5.05 | 4.07 | 5.19 | 3.46 | 3.53 | -0.28 | 2.69 |  |  |  |  | -0.85 |
| CS(=O)(=O)CCN(CC#N)Cc1ccc(-c2ccc3ncnc(Nc4ccc(OCc5cccc(F)c5)c(Cl)c4)c3c2)o1 | 1.61 | 1.37 | 1.5 | 0.63 | 1.39 | 1 | 2.88 | -2.14 | -3.1 | -1.98 | -2.18 | -1.66 | -4.35 | -3.13 | -3.04 | -1.63 | -2.87 | -2.44 | -4.09 | -2.24 |
| Cn1cc(C=C2C(=O)Nc3cccnc32)c2ccccc21 | 10.2 | 1.87 | 1.12 | -0.65 | -0.52 | 3.21 | 14.3 | 2.59 | 4.56 | 1.76 | 3.63 | 1.67 | 5.3 | 4.27 | 7.4 | 2.66 | 3.89 | 7.44 | 8.9 | 10.7 |
| O=C1NC(=O)C(c2cccc(Cl)c2)=C1Nc1ccc(O)c(Cl)c1 | 23.9 | 1.11 | 1.63 | -0.57 | 0.16 | 1.72 | 9.44 | 0.2 | 1.3 | 0.09 | 0.54 | 1.06 | 0.9 | 0.73 | 7.55 | 1.84 | 6.86 | 2.79 | 10.6 | 3.01 |
| COc1ccc(-c2coc3ncnc(N)c23)cc1 | 7.65 | 4.08 | 3.27 | 1.1 | 0.95 | 6.3 | 4.04 | 4.29 | 4.94 | 4.25 | 6.12 | 3.42 | 5.14 | 1.77 | 3.58 | 2.89 | 0.12 | 6.07 | 7.82 | 4.84 |
| CN(C)c1cc2c(Nc3ccc4nc(Cc5ccccc5)[nH]c4c3)ncnc2cn1 | 4.24 | 5.14 | 5.29 | 4.42 | 3.59 | 3.65 | 6.31 | 4.21 | 5.5 | 3.69 | 5.2 | 3.73 | 4.56 | -0.43 | 1.6 | 2.83 | 6.58 | 4.49 | 5.71 | 3.16 |

Source: ChEMBL document CHEMBL1961873, “Compounds: GSK PKIS; Assays: Nanosyn kinase panel” (2012)
